Screening results as filed in PubChem BioAssay.
TDP1 cell noCPT – qHTS for Inhibitors of human tyrosyl-DNA phosphodiesterase 1 (TDP1): qHTS in cells in absence of CPT; DT40 Tdp1-/- hTDP1 cells, no CPT, ATP luminescence, 48 h; actives 15% (n = 420,000); Potency, µM (doses to about 46.2 µM), for the others: at the highest dose activity change, negative = growth inhibition, most hits filed as inhibitors; also: potency is read from the fitted curve at half-maximal effect; nearly all actives have a fitted effect of over 55% in size
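Chicken DT40 Tdp1-/- cells stably complemented with human TDP1 were seeded at 400 cells/well with DMSO in place of 20 nM camptothecin. After compound pinning, cells grew at least 48 hr at 37 °C; viability read by CellTiter-Glo luminescence.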
DT40 TDP1 CPT – DT40-hTDP1 cell growth loss with CPT; chicken DT40 Tdp1-/-;hTDP1 cells + 20 nM CPT, ATP luminescence, 48 h; Potency, µM (series often up to 46.2 µM), for inactives: at the top dose activity change, negative = growth inhibition, usual class: inhibitors; actives 12% (n = 420,000); also: potency is read from the fitted curve at half-maximal effect; nearly all actives have a fitted effect of over 55% in size
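Chicken DT40 Tdp1-/- cells complemented with human TDP1, 400 cells/well, exposed to compounds plus 20 nM camptothecin for at least 48 h at 37 C; viability read as ATP content by CellTiter-Glo luminescence.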
HT1080 IDH1KD tx – toxicity to HT-1080 IDH1 knockdown cells (counter line); HT-1080 IDH1 knockdown viability, ATP luminescence, 48 h; Potency, µM (top dose mostly 46.1 µM), for inactives: top-dose activity, negative = toxicity, most hits filed as cytotoxic; actives 2% (n = 360,000); AID 686971;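 also: potency is read from the fitted curve at half-maximal effect; 0% = DMSO wells and -100% = cell-free medium wells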
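IDH1KD HT-1080 cells, 750/well, RPMI + 5% FBS; compound pinned after 2 h settling; 48 h, 37 °C; CellTiter-Glo luminescence; % activity normalised to DMSO and no-cell wells; curves fitted, classed by r2 and efficacy.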
HT1080-NT tox – kills 2HG-producing HT-1080-NT fibrosarcoma cells | HT-1080-NT fibrosarcoma viability, CellTiter-Glo ATP luminescence, 48 h | actives 1.6% (n = 360,000) | Potency, µM (doses to about 46.1 µM), inactives show at the highest dose activity, negative = less viability, actives largely listed as cytotoxic;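 also: NT is the 2HG producing partner of a matched IDH1 knockdown line; potency is read from the fitted curve at half-maximal effect; 0% = DMSO-treated cells and -100% = media-only wells without cells; nearly all actives have a fitted effect of over 55% in size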
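Fibrosarcoma NT cells, 750 per well in 5% FBS RPMI, were exposed to compound for 48 hours. Viability: CellTiter-Glo luminescence.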
IL-1B inflam inh – inflammasome signaling inhibition, IL-1 beta readout; activity change, % at 57.5 µM; THP-1 LPS/ATP IL-1B secretion, AlphaLISA, 16 h; active compounds read low; actives 4.7% (n = 360,000); in the data active = activity change below about -50%; inconclusive = mostly about -30% to -49%
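THP-1 cells pretreated 1 hr with compounds (up to 57.5 uM final), then stimulated with LPS (250 ng/mL final) plus ATP (1.25 mM final); secreted IL-1B measured by AlphaLISA after 16 hr, decreased signal indicating inhibition.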
* = called active by the depositor; ? = inconclusive; / = no result given; [ ] = dose if it differs, or a comment. The list is not random: actives were taken first. Their share in the collection is about 19%. Unless noted, calls follow the shape of the dose curve; as a rule, active = well fitted curve in the direction sought with a large enough effect; inconclusive = small, poorly fitted or top-dose-only effect, or another doubt; inactive = no such curve, though single readings can be large; an effect the other way counts as inactive or inconclusive. Unless noted, % is scaled to controls: 0 for no effect and ±100 for the full control effect.

SMILES | TDP1 cell noCPT | DT40 TDP1 CPT | HT1080 IDH1KD tx | HT1080-NT tox | IL-1B inflam inh
C[C@H](CO)N1C[C@H](C)[C@@H](CN(C)C(=O)C2CC2)OCc2cnnn2CCCC1=O | 6% | 6% | 1% | -2% | 0
CCOC(=O)c1ccccc1NC(=O)CN(c1ccccc1)S(=O)(=O)c1ccc(OCC)cc1 | 15µM* | 23µM* | / | / | /
O=c1c2ccccc2nc(SCCN2CCCCC2)n1CCc1ccccc1 | 21µM* | ? | 15µM* | ? | -60*
Cc1cccc(-n2c3nc(=O)n(C)c(=O)c-3cc3c(Cl)cccc32)c1C | -2% | 6% | / | / | /
COc1ccc(CNC(=O)c2cccnc2)cc1 | 17% | -17% | -6% | -11% | 3
CCOC(=O)C1C(=O)OC(C)(C)C1C(CC)C(=O)c1ccccc1 (stereo not drawn) | -4% | 10% | 8% | 4% | 30
CCN(CC)CCCn1c2c(c(SCC(=O)Nc3ccc(F)c(F)c3)nc1=O)CCC2 | -1% | -5% | -19% | -25% | -23
Cc1cc(N2CCN(C)CC2)nc2ccc(NC(=O)c3cccnc3Cl)cc12 | 5% | -12% | -1% | -5% | -21
Cc1ccc(COC(=O)c2cccc(S(=O)(=O)N3CCCCCC3)c2)cc1 | -9% | -8% | 10% | 5% | 21
O=C(COc1ccccc1/C=C\c1[nH]c(=O)[nH]c(=O)c1[N+](=O)[O-])Nc1ccccc1 | -12% | -4% | 10% | 0% | -14
CC(C)C1(c2ccsc2)NC(=O)NC1=O (stereo not drawn) | -2% | 3% | -2% | -4% | 0
Cc1ccc(Cl)c(NC(=O)CCl)c1Cl | ? | ? | -10% | -27% | -91*
COc1ccccc1NC(=O)c1sc2nc(C)c(C(=O)Nc3ccc(C)cc3C)c(-c3ccc(Br)cc3)c2c1N | -20% | 1% | / | / | /
N#Cc1nc(COc2ccc(-c3ccccc3)cc2)oc1NCCCN1CCOCC1 | 23µM* | 23µM* | ? | ? | ?
O=C(NCc1cccs1)c1cnc(Cl)c(Cl)c1 | -23% | -28% | 10% | 7% | -13
Cc1ccccc1Nc1nc(N)nc(CSc2nnc(C)n2C)n1 | 14% | -3% | 15% | 1% | 6
O=C(NC(=S)NNC(=O)c1ccccc1O)c1ccc([N+](=O)[O-])cc1 | 15µM* | 26µM* | -9% | -7% | -22
Cc1cc(C2=NNC(=Nc3ccccc3)SC2)c(C)n1C | ? | ? | -2% | 7% | -20
O=C(Nc1cccc(F)c1)NC1CC2CCCC(C1)N2C1CC1 (stereo not drawn) | ? | ? | 4% | 1% | -14
COc1ccc(N2CCN(C(=O)C3CCN(c4nc5ccc(C)cc5[nH]4)CC3)CC2)cc1 | 8.2µM* | 10µM* | / | / | /
CCCc1cnc2c(c1SCc1ccc(C(F)(F)F)cc1)c(=O)n(C)c(=O)n2C | 21µM* | ? | / | / | /
Cc1cccc(C)c1Nc1c(-c2ccc(N3CCOCC3)cc2)nc2cnccn12 | 18µM* | ? | -14% | -8% | 3
CC1CCC2(CC1)NC(=O)N(CC(=O)Nc1ccc(C(N)=O)cc1)C2=O (stereo not drawn) | 25% | -20% | 0% | 7% | ?
C#CCOc1ccc(-c2nnc(Nc3ccc(NC(C)=O)cc3)c3ccccc23)cc1 | 16µM* | ? | / | / | /
Cc1cccc(N2CCN(C(=O)C3CCC(=O)N(C4CC4)C3)CC2)c1C (stereo not drawn) | ? | 16µM* | 4% | 13% | 34
SMILES | TDP1 cell noCPT | DT40 TDP1 CPT | HT1080 IDH1KD tx | HT1080-NT tox | IL-1B inflam inh
OCCCn1c(C2CCCN2c2nc(-c3ccc(F)cc3)cs2)nc2cc(C(F)(F)F)ccc21 (stereo not drawn) | ? | 8.2µM* | -14% | -10% | -57*
Cc1cc(Cl)ccc1OCC(=O)NNC(=O)CCOc1ccccc1 | 6% | -8% | 3% | -2% | -1
O=C(CCc1cn(Cc2ccccc2Cl)c2ccccc12)NC1CCCCC1 | 16µM* | ? | / | / | /
CC(=O)c1ccc(OC2(C)CCN(Cc3ccc4ccccc4c3)C2)cc1 (stereo not drawn) | ? | -22% | -9% | -9% | -9
COc1ccc([C@H]2CC(=O)C=C(c3cccc(Cl)c3)C2)cc1OC | ? | 15µM* | 3% | 6% | -66*
COc1cccc(NC(=O)C2CCCN2C(=O)NC2CCCCC2)c1 (stereo not drawn) | 13% | 10% | 24% | 3% | 27
CCN(CCCNC(=O)c1cc2c(=O)[nH]c3ccc(C)cc3c2s1)Cc1ccccc1 | 4.6µM* | 7.3µM* | / | / | /
CCc1ccc(N2CC(C(=O)NCc3ccco3)CC2=O)cc1 (stereo not drawn) | -10% | -3% | 21% | 15% | 0
CC(=O)Nc1ccc(N2CCCC(C)C2)c([N+](=O)[O-])c1 (stereo not drawn) | 23µM* | -10% | 2% | ? | -19
COc1ccc(-c2cn3c(n2)sc2cc(C(=O)NCc4cccs4)ccc23)cc1 | 13µM* | 10µM* | / | / | /
COC(=O)C(Cc1ccccc1)NC(=O)CCc1c[nH]c2ccccc12 (stereo not drawn) | -2% | -28% | 11% | 4% | 25
CCN(CC(=O)NCCc1ccc(S(N)(=O)=O)cc1)Cc1nc2ccccc2c(=O)[nH]1 | ? | 21µM* | 0% | 8% | 15
COc1ccc(OC)c(CNC(=O)C(C)n2c(C)c3cnn(-c4ccccc4)c(=O)c3c2C)c1 (stereo not drawn) | 12µM* | ? | / | / | /
CCOc1ccc(S(=O)(=O)Nc2cc(SCC(=O)O)c(O)c3ccccc23)cc1 | 4.6µM* | 3.7µM* | 23µM* | 23µM* | 94
Cc1cccc(NC(=O)[C@H](Cc2ccccc2)NC(=O)OCc2ccccc2)c1 | ? | -17% | -3% | -5% | 0
CCOc1ccccc1N(C)S(=O)(=O)c1ccc2c(c1)CCN2C(=O)CCC(=O)O | 14% | -21% | 5% | 0% | 9
